From PubChem BioAssay
Records with an inconclusive call do not appear. The source made the active and inactive calls.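 The calls were made as follows, unless noted: active = growth inhibition above 25% in both replicates, a cutoff set 3 SD above the mean; inconclusive = above 25% in only one replicate; inactive = the rest.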

Legend:
[1] = HUVEC growth inhibition – cell-based, human, primary screen (AID 575;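 active = viability at or below 30% in both replicate assays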;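 also: 100% = median of untreated cell wells with 0.1% DMSO on each plate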); settings: HUVEC proliferation, CellTiter-Glo luminescence, 72 h; at 10 µM; stronger effect = lower value
[2] = H69AR cell proliferation blockers – human, duplicate replicates, primary screen (AID 580;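 active = viability at or under a set limit in both replicates, limit being median viability minus 3 SD, cut at about 48% in these data, passing the limit was not always enough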;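 also: 100% = mean luminescence of untreated wells and 0% = no signal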); settings: H69AR lung tumor cells viability, ATP luminescence, 72 h; at 10 µM; stronger effect = lower value
[3] = MRP1 drug-resistance reversers in H69AR cells – cell-based, doxorubicin co-treatment, pilot screen (AID 601;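 active = viability loss from added drug above about 55%, and viability with drug at most 40%, in both replicates, limit read from the data, passing the limit was not always enough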); settings: CellTiter-Glo, 72 h, at 10 µM; for differential viability (reversal): stronger effect = higher value
[4] = yeast transport mutant growth inhibition pilot in 384-well plates, post-Golgi transport modulator project (AID 636; in the data active = inhibition above about 31%); settings: absorbance 615 nm, about 18 h, stronger effect = higher value
[5] = growth suppression of yeast trafficking mutant, preliminary HTS, modulators of trafficking downstream of Golgi apparatus project, 1536-format plate, OD 615 nm (AID 637; in the data active = inhibition above about 30%); settings: yeast transport mutant growth, absorbance 615 nm, 18 h; stronger effect = higher value
[6] = S. cerevisiae growth inhibition in permissive medium (OD615), pilot counter-assay for S. cerevisiae lifespan shortening project, permissive growth control (AID 705); settings: OD615, 24 h, at 10 µM, stronger effect = higher value
[7] = S. cerevisiae growth inhibition in restrictive medium, OD615, pilot screen, restrictive growth control, yeast lifespan reduction project (AID 706;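 active = growth inhibition above a set limit, 3 SD over mean compound inhibition, in both replicates, cut at about 43% in these data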;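 also: modified DeaD lifespan yeast strain shifted to restrictive glucose medium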); settings: OD615, 48 h, at 10 µM, stronger effect = higher value
[8] = doxorubicin toxicity protection in MRP-1 cells – H69AR cells, CellTiter-Glo, duplicate, MRP-1 activator project, pilot screen (AID 807;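 active = viability increase at or above a cutoff of the median across tested compounds plus 3 SD, cut at about 8.5% in these data, passing the limit was not always enough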;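 also: compound pretreatment 18-22 h then 72 h combined with doxorubicin; 0% = doxorubicin alone and 100% = vehicle without doxorubicin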); settings: H69AR viability with doxorubicin, CellTiter-Glo luminescence; at 10 µM; stronger effect = higher value
[9] = viability of HCT116 without oncogenic beta-catenin – human colon tumor cells, pilot screen (AID 823;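 active = cell viability at or below a set limit in both duplicate runs, the limit being the all-compound median minus 4 SD, cut at about 23% in these data, passing the limit was not always enough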;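 also: 0% = wells killed by 20 µM Hyamine and 100% = untreated DMSO cell wells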); settings: HCT116 beta-catenin knockout viability, CellTiter-Glo, 60 h; at 10 µM; stronger effect = lower value
[10] = RAM pathway blockade in budding yeast – dse1pr::URA3 reporter, 5-FOA selection, pilot screen (AID 869;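 active = inhibition over a set limit, the all-compound mean plus 3 SD, in both replicate runs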;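 also: 0% = DMSO wells with no growth and 100% = 10 µM 1-NA-PP1 with full growth; RAM network block rescues cells from 5-FOA so hits raise OD615 growth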); settings: S. cerevisiae dse1pr::URA3 5-FOA growth, OD615, 2 d; at 10 µM; stronger effect = higher value; strain carries analog-sensitive mutant Cbk1 kinase
[11] = RAM signaling pathway blockade in yeast – S. cerevisiae, Pdr1DBD-CYC8 efflux-inhibited sensitized strain, primary screen (AID 1298;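 active = RAM network inhibition above 8.4% in each of two replicates, 3 SD over the compound average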;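 also: 0% = DMSO untreated cells without growth and 100% = 10 µM 1-NA-PP1 full growth; higher means more yeast growth rescued from 5-FOA killing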); settings: S. cerevisiae cbk1-as DSE1-URA3 strain, 5-FOA growth OD615, 2 d; at 50 µM; stronger effect = higher value
[12] = viability of PTEN-null HCT116 cells – cell-based, HCT116 clonal line, CellTiter-Glo, pilot screen (AID 824;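 active = viability at or below 27.92% in each of two runs, the all-compound median minus 4 SD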;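 also: 0% = 20 µM Hyamine control and 100% = vehicle cell control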); settings: HCT116 PTEN-deleted viability, 60 h, at 10 µM, stronger effect = lower value
[13] = H69AR cells + 2 uM doxorubicin, measured here: viability with 2 uM doxorubicin, stronger effect = lower value
[14] = H69AR cells, compound alone cytotoxicity

CC(C)c1ccc(-c2nc(N3CCCCC3)[nH]c(=O)c2C#N)cc1
inactive: viability [1] 83.3% | viability [2] 88.3% | differential viability (reversal) ([3]; H69AR cells + 2 uM doxorubicin) 0.79% | inhibition [4] 0.92% | inhibition [5] -3.49% | growth inhibition [6] -17.7% | growth inhibition [7] 3.37% | viability increase [8] -2.54% | viability [9] 102% | inhibition [10] 2.5% | RAM network inhibition [11] 8.32%
88.3%: viability [3, 14]
87.5%: viability [3, 13]

COC(=O)c1ccc(Nc2ncnc3c2cnn3-c2cccc(C)c2)cc1
inactive: growth inhibition [6] -13% | growth inhibition [7] -25.2% | viability increase [8] -3.78% | viability [9] 109% | viability [12] 93.4% | RAM network inhibition [11] 10.5%

CCOC(=O)c1c(NC(=O)c2cccs2)sc2c1CCC2
inactive: growth inhibition [6] -13.6% | growth inhibition [7] -20.4% | viability increase [8] -0.45% | viability [9] 91.7% | viability [12] 90.4% | RAM network inhibition [11] 4.33%

Cc1ccc(OCC(=O)Nc2ccc(O)c(-c3nc4ccccc4o3)c2)cc1
inactive: growth inhibition [6] -10% | growth inhibition [7] -14.9% | viability increase [8] -7.57% | viability [9] 38.8% | viability [12] 54% | RAM network inhibition [11] 2.6%

CCC(=O)N1c2ccccc2-c2nnc(SC)nc2OC1c1ccc(OC)c(OC)c1 (centres undefined)
inactive: growth inhibition [6] -7.65% | growth inhibition [7] -7.5% | viability increase [8] -2.71% | viability [9] 102% | viability [12] 94.1% | RAM network inhibition [11] 1.85%

N#CC(=C1SC=CS1)c1nc(-c2ccccc2)cs1
inactive: growth inhibition [6] 5.05% | growth inhibition [7] -6.89% | viability increase [8] -3.21% | viability [9] 84.4% | RAM network inhibition [11] 9.12%

CC(c1ccco1)N(C(=O)COc1ccc(Cl)cc1Cl)c1ccccn1 (centres undefined)
76.4%: viability [3, 14]
73.3%: viability [3, 13]
inactive: viability [1] 71.6% | viability [2] 76.4% | differential viability (reversal) ([3]; H69AR cells + 2 uM doxorubicin) 3.06% | inhibition [4] -6.71% | inhibition [5] -10.3% | growth inhibition [6] -10.9% | growth inhibition [7] -10.3% | viability increase [8] -4.89% | viability [12] 65.6% | inhibition [10] 2.06% | RAM network inhibition [11] 7.28%

Cc1cc2cc(CNC(=O)c3ccc(S(=O)(=O)N4CCOCC4)cc3)ccc2[nH]1
inactive: growth inhibition [6] -5.21% | growth inhibition [7] -10.8% | viability increase [8] 0.86% | viability [9] 99.5% | viability [12] 96.2% | RAM network inhibition [11] 5.69%

Clc1cc(Br)ccc1OCCOCCN1CCOCC1
inactive: growth inhibition [6] -3.75% | growth inhibition [7] 2.38% | viability increase [8] 0.57% | viability [9] 93.5% | viability [12] 91.7% | RAM network inhibition [11] 0.08%

Cc1ccc(-c2nc(CSCC(=O)N3CCN(C(=O)c4ccco4)CC3)c(C)o2)cc1
inactive: growth inhibition [6] -4.69% | growth inhibition [7] 14.9% | viability increase [8] -1.03% | viability [9] 76.4% | viability [12] 76.5% | RAM network inhibition [11] 6.53%

N#Cc1nc(-c2ccc(F)cc2)oc1NCCN1CCOCC1
inactive: growth inhibition [6] -0.47% | growth inhibition [7] -8.75% | viability increase [8] -2.06% | viability [9] 96% | viability [12] 92.3% | RAM network inhibition [11] 7.83%

Cn1c(=O)[nH]c(=O)c2c1nc(Sc1ccccc1)n2CCc1ccccc1
inactive: growth inhibition [6] -4.23% | growth inhibition [7] -5.96% | viability increase [8] -5.18% | viability [9] 91.6% | viability [12] 69.2% | RAM network inhibition [11] 7.53%

Cn1c(=O)c2nnn(/N=C(\c3ccccc3)C3CC3)c2n(C)c1=O
inactive: growth inhibition [6] -11.4% | growth inhibition [7] -15% | viability increase [8] -1.2% | viability [9] 103% | viability [12] 98.7% | RAM network inhibition [11] 2.84%

O=C(Cn1c(=O)oc2cc(S(=O)(=O)N3CCCC3)ccc21)NC1CCCc2ccccc21 (centres undefined)
inactive: growth inhibition [6] -5.83% | growth inhibition [7] -9.71% | viability increase [8] -0.88% | viability [9] 97% | viability [12] 79.4% | RAM network inhibition [11] 10.3%

COc1ccc(-n2c(SCC(=O)Nc3ccc4c(c3)OCO4)nc3c(c2=O)SCC3)cc1
inactive: growth inhibition [6] -15.7% | growth inhibition [7] -12.5% | viability increase [8] -2.51% | viability [9] 98.2% | viability [12] 81.2% | RAM network inhibition [11] 8.27%

CCSC(C)CC1C/C(=N/O)c2c(CC)noc2C1 (centres undefined)
inactive: growth inhibition [6] -0.005% | growth inhibition [7] -4.39% | viability increase [8] 5.22% | viability [9] 93.6% | viability [12] 94.2% | RAM network inhibition [11] 0.17%

CCCCn1c(CNC(C)=O)nc2ccccc21
inactive: growth inhibition [6] -2.36% | growth inhibition [7] 0.94% | viability increase [8] -1.24% | viability [9] 98.1% | viability [12] 100% | RAM network inhibition [11] 1.93%

Cc1cc(NC(=O)CSc2cn(CCNC(=O)c3ccc(Cl)cc3)c3ccccc23)no1
inactive: growth inhibition [6] -4.83% | growth inhibition [7] -1.28% | viability increase [8] -0.7% | viability [9] 61.5% | viability [12] 57.3% | RAM network inhibition [11] 3.24%

Cc1ccc(CN2CCNC(=O)C2CC(=O)O)cc1 (centres undefined)
inactive: growth inhibition [6] 2.7% | growth inhibition [7] -8.03% | viability increase [8] -1.2% | viability [9] 97.3% | viability [12] 92.4% | RAM network inhibition [11] 0.83%

COc1ccccc1OCC(O)CN1C(=O)NC(C)(C)C1=O (centres undefined)
inactive: growth inhibition [6] -7.73% | growth inhibition [7] -7.44% | viability increase [8] -0.34% | viability [9] 93.4% | viability [12] 91.6% | RAM network inhibition [11] 2.29%

Cn1c(Cn2c(=O)sc3ccccc32)nnc1SCC(=O)Nc1ccccc1
inactive: growth inhibition [6] -7.53% | growth inhibition [7] -2.15% | viability increase [8] -1.41% | viability [9] 99.5% | viability [12] 98.1% | RAM network inhibition [11] 13%
